High-throughput results deposited in PubChem BioAssay by several laboratories.
rCAG binder – binders of r(CAG) RNA repeats, primary screen, biochemical, fluorescence; r(CAG) RNA repeat, TO-PRO-1 dye displacement fluorescence; inhibition, % at 3 µM; hit rate 1.3% among 370,000;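 active = inhibition above the plate cutoff, the mean of all test compounds on that plate plus 3 SD, cut at about 35% in these data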;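 note: higher means more dye released from RNA so lower well fluorescence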
NR3A LBD binder – binders of NR3A ligand-binding domain, primary screen, biophysical, differential scanning fluorimetry, uHTS; Glutamate receptor ionotropic, NMDA 3A (GRIN3A) ligand-binding domain; NR3A LBD differential scanning fluorimetry, Tm shift; 0% = protein alone, 100% = glycine-bound protein; Tm shift relative to glycine control, % at 25 µM; hit rate 2.5% among 340,000;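 active = melting temperature shift of at least 10% of the positive control shift, at one fixed dose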
FAS TE block – FAS thioesterase domain inhibitors, primary screen, biochemical, fluorescence intensity, uHTS; AID 602261, 2012; hit rate 0.67% among 360,000; recombinant FAS-TE, OMFH fluorogenic substrate, fluorescence endpoint; inhibition, % at 15 µM; Fatty acid synthase (Homo sapiens), P49327;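 active = compounds whose normalised, plate-corrected inhibition of enzyme fluorescence in the single-dose primary screen is 50% or more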
Target sequence (P49327 whole entry, looked up, the tested form may be a part): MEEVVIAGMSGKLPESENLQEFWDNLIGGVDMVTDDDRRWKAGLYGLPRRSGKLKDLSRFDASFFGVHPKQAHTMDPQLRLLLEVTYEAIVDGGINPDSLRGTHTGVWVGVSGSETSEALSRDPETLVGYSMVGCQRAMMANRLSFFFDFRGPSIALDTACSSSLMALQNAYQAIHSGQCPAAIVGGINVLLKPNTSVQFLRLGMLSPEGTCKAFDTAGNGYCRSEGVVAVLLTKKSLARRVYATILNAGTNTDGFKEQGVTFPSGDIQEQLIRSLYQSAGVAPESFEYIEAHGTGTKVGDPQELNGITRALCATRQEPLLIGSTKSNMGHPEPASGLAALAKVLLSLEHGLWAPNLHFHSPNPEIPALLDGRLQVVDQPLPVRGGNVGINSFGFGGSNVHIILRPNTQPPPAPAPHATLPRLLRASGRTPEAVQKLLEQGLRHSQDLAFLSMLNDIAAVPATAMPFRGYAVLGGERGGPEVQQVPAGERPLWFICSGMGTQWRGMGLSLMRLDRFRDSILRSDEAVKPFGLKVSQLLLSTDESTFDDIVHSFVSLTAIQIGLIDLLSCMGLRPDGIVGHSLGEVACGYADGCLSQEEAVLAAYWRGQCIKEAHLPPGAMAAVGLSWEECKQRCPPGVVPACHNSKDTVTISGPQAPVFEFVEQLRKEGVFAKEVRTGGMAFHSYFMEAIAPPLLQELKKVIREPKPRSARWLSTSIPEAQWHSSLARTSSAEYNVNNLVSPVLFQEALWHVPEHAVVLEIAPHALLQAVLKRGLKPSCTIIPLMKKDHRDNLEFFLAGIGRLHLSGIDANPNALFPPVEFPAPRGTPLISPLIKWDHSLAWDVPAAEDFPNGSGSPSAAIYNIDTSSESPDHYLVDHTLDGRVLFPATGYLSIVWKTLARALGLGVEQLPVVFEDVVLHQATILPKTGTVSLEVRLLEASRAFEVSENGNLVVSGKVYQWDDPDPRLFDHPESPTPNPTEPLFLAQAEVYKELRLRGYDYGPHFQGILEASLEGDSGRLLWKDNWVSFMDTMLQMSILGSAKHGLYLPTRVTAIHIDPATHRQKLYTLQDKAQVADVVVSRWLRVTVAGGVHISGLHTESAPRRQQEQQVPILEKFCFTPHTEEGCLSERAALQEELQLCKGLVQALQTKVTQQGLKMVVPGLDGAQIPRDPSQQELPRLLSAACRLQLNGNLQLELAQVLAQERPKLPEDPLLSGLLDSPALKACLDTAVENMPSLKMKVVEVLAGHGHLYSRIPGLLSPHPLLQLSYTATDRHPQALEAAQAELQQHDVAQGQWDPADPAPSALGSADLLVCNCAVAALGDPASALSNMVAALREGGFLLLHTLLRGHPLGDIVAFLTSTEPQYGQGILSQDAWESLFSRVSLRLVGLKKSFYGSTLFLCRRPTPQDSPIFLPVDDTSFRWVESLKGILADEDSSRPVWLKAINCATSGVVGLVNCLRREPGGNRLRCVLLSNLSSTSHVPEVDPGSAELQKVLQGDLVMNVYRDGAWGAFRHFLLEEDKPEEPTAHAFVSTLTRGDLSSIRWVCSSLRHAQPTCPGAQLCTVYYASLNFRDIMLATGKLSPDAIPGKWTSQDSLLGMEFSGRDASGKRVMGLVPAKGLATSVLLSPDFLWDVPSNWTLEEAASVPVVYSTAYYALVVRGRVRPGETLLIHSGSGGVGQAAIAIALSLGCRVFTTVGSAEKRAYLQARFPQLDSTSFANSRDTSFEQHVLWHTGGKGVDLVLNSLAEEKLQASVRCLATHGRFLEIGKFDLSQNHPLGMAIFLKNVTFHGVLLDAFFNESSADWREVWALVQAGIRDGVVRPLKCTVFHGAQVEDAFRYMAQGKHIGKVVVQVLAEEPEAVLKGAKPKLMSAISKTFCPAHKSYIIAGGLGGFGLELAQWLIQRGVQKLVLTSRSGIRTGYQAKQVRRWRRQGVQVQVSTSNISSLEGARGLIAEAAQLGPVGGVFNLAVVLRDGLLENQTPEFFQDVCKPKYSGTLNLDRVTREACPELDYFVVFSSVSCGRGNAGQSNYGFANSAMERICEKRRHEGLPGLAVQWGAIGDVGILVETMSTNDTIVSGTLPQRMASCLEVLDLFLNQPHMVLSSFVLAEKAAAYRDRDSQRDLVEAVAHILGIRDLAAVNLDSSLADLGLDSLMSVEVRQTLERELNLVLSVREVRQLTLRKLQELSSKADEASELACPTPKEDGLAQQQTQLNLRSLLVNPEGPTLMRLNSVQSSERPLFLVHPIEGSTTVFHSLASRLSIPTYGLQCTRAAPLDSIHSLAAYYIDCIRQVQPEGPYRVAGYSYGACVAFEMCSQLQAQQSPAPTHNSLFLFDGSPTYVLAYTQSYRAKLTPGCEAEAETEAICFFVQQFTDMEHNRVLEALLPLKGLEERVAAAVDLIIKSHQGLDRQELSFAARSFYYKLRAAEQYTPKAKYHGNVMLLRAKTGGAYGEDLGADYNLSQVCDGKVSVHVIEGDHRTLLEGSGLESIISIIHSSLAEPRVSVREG
NadD inh – inhibitors of S. aureus NadD, primary screen, biochemical, colorimetric, uHTS; Nicotinate-nucleotide adenylyltransferase NadD (Staphylococcus aureus N315); purified NadD enzyme, colorimetric absorbance read-out; inhibition, % at 20 µM; hit rate 0.78% among 360,000; AID 602399, 2012; in the data active = inhibition above about 26%
rCAG binder conf – small molecules binding CAG repeat RNA – biochemical, fluorescence, confirmation; hit rate 70% among 4,300; r(CAG) RNA repeat, TO-PRO-1 dye displacement fluorescence; shares compounds with rCAG binder; inhibition, % at 3 µM;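 active = inhibition above a per-plate cutoff, the mean inhibition of sample wells plus 3 SD, cut at about 35% in these data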;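 note: loss of TO-PRO-1 fluorescence as compound displaces dye from 1x1 AA loop RNA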
dCAG dye counter – displacement of TO-PRO-1 from CAG DNA duplex, counter-screen for rCAG RNA repeat binder project, biochemical, fluorescence, TO-PRO-1 dye, d(CAG) DNA oligo; AID 652068, 2013; d(CAG) DNA oligo TO-PRO-1 dye displacement; inhibition, % at 3 µM; hit rate 94% among 4,300; shares compounds with rCAG binder;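 active = inhibition above its plate's cutoff, the mean test-well inhibition plus 3 SD, cut at about 4.8% in these data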;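 note: hits displace the dye from DNA and so lower well fluorescence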
dCAG dye DR – inhibitors of DNA CAG/GTC TO-PRO-1 complex, dose response, counter-screen for rCAG RNA repeat binder project, biochemical, fluorescence, TO-PRO-1 dye. IC50, µM. shares compounds with rCAG binder. AID 686960, 2013. hit rate 20% among 250. DNA CAG/GTC duplex TO-PRO-1 dye displacement fluorescence; in the data active = IC50 below about 10 µM
Hits are given with their value; – = inactive; · = not tested or not shown. Compounds with a hit are over-represented: about 4.3% of the library has one in this group of screens.

SMILES | rCAG binder | NR3A LBD binder | FAS TE block | NadD inh | rCAG binder conf | dCAG dye counter | others
O=C(O)c1ccc(NC(=S)NC(=O)c2cccc(COc3ccccc3)c2)cc1 | 48.4 | – | – | – | 48.8 | 16.3
COC(=O)[C@]12C[C@H](CC(=O)NCC34CC5CC(CC(C5)C3)C4)C(=O)N(Cc3ccco3)C1=C[C@H](C(C)C)O[C@@H]2C1CC1 | – | · | · | · | · | ·
CCOC(=O)c1c(NS(=O)(=O)c2ccc(Br)cc2)sc2c1CCC2 | 68.2 | – | – | – | 79.6 | 34.2
Cc1ccc(S(=O)(=O)N2[C@@H](c3ccc(Br)cc3)C(C(=O)O)=C[C@H]2C(C)(C)C)cc1 | 46.9 | – | – | – | 54.3 | 15.7
CCOC(=O)C1=NOC(C(=O)Nc2nccs2)(C(=O)C2CC2)C1 (configuration not stated) | – | · | · | · | · | ·
N#CCC[C@@H]1CC[C@]2(CCCN(Cc3ccc(Cl)cc3)C2)O1 | – | · | · | · | · | ·
COC(=O)[C@]12C[C@H](CC(=O)NCc3ccc(C)o3)C(=O)N(CCC3=CCCCC3)C1=C[C@H](COCc1ccccc1)O[C@@H]2C | – | · | · | · | · | ·
CC(C)C(c1nnnn1Cc1ccccc1)N1CCN(Cc2ccc3c(c2)OCO3)CC1 (configuration not stated) | – | – | – | – | · | ·
COCCCN1C(=O)c2[nH]nc(-c3cc(C)cc(C)c3O)c2C1c1ccc(O)c(OC)c1 (configuration not stated) | – | – | – | – | · | ·
S=c1[nH]nc(-c2n[nH]c3c2CCC3)n1N=Cc1ccc(OCc2ccccc2)cc1 | 37.9 | · | · | · | 43.1 | 13.8
Cc1cc(-c2n[nH]c(=S)n2N=Cc2ccc(OCc3ccccc3)cc2)n[nH]1 | 34.7 | · | · | · | 39.8 | 9.8
Cc1ccccc1Cn1cc(COC(=O)NCCc2ccccc2)nn1 | – | · | · | · | · | ·
O=C(N/N=C/c1ccc(-c2ccc(S(=O)(=O)Nc3ncccn3)cc2)o1)c1cc2ccccc2cc1O | 81.9 | – | – | 81.3 | 75.2 | 39.3
COc1ccc(OC)c(/C=C2\SC(=S)N(C(C(=O)O)c3ccccc3)C2=O)c1 (configuration not stated) | 55 | – | – | – | 77 | 44
CN(C(=O)c1ccc(NC(=O)Cc2cccc(NC(=O)C3CCN(C(=O)CCc4ccccc4)CC3)c2)cc1)C1CC1 | – | · | · | · | · | ·
Cc1cc(/C=C2/C(=N)N3C(=NC2=O)SN=C3S(C)(=O)=O)c(C)n1-c1ccccc1F | 80 | – | – | – | 83 | 56
C/C(=N\NC(=O)c1cc2ccccc2cc1O)c1ccc(C)o1 | 43 | – | – | – | – | 6.5
O=C(O)c1cc(S(=O)(=O)Nc2ccc(OCc3ccccc3)cc2)ccc1Br | 44.8 | – | – | – | – | 7.5
O=C(NC(=S)Nc1ccc(CN2CCCCC2)cc1)c1cccc(OCc2ccccc2)c1 | – | – | – | – | · | ·
CCCCS(=O)(=O)N1C2=NC(C(=O)OCC)=C(C(=O)OCC)C3N(Cc4ccc(Br)cc4)c4ccccc4[C@]23C[C@H]1C(=O)OC (some centres not stated) | – | · | · | · | · | ·
COc1cc(/C=N/n2c(-c3cc(-c4ccccc4)n[nH]3)n[nH]c2=S)ccc1OCc1ccccc1 | 58 | · | · | · | 55 | 26
O=C(O)/C=C/c1ccc(S(=O)(=O)Nc2ccc(OCc3ccccc3)cc2)cc1 | 51.6 | – | – | – | – | 6.8
COC(=O)c1scc(S(=O)(=O)C(C)C)c1N/N=C(\C#N)C(=O)c1ccc(Cl)cc1 | 51.1 | – | – | – | 60.7 | 22.6
Cc1ccccc1C(=O)N(C)[C@H]1C[C@H]2c3[nH]c4c(-c5ccccc5)cccc4c3CCN2C[C@H]1[C@H](C)O | – | · | · | · | · | ·
CCN1CCN(Cc2ccc(NC(=O)c3ccc(C)c(NC(=O)c4nccn4C)c3)cc2C(F)(F)F)CC1 | – | – | – | – | · | ·
SMILES | rCAG binder | NR3A LBD binder | FAS TE block | NadD inh | rCAG binder conf | dCAG dye counter | others
Cc1ccc(Sc2ccc(S(=O)(=O)Nc3ccc(C(=O)O)cc3)cc2)cc1C | 49 | – | – | – | 43 | 13
Cc1ccc(S(=O)(=O)C(C#N)c2nc3ccccc3nc2OCCO)cc1 (configuration not stated) | 62.0 | – | – | – | 51.5 | 15.2
Nc1c(C(=O)Nc2ccccc2)sc2nc3c(c(-c4ccco4)c12)CCCC3 | – | – | – | – | · | ·
COc1ccc(NS(=O)(=O)c2ccc(O)c(C(=O)OCC(=O)Nc3ccc4c(c3)OCCO4)c2)cc1 | 38.2 | 19.1 | – | – | – | 10.9
Cc1ccc(-n2c(SCC(=O)C(C)(C)C)nnc2-c2cccc(C)c2)cc1 | – | · | · | · | · | ·
CCOc1ccc(/C=N/NC(=O)Cc2csc(Nc3cccc(C(F)(F)F)c3)n2)cc1 | – | – | – | – | · | ·
COc1ccc(C(=O)Nc2ccccc2C(=O)Nc2ccc(C(=O)O)cc2)cc1 | – | – | – | – | · | ·
CCOC(=O)CC(=O)CSc1nc2c(sc(=S)n2-c2ccc(OCC)cc2)c(=O)[nH]1 | 61 | – | – | – | 53 | 19
O=C(NCCc1ccccc1)OCc1cn(Cc2ccc(C(F)(F)F)cc2)nn1 | – | · | · | · | · | ·
N#Cc1ccc(Cn2ccc3ccc(-c4ccc5ccn(Cc6ccc(C#N)cc6)c5c4)cc32)cc1 | – | · | · | · | · | ·
N=C1/C(=C/c2cccs2)C(=O)N=C2SN=C(SCc3ccccc3)N12 | 75 | – | – | – | 82 | 50
N#Cc1c(SCC(=O)Nc2ccccc2C(F)(F)F)sc2c(O)cc(=O)[nH]c12 | 49.7 | – | – | – | – | 6.3
CC(C)(C)c1ccc(S(=O)(=O)N2CCC(C(=O)NCCC3=CCCCC3)CC2)cc1 | – | · | · | · | · | ·
O=S(=O)(N/N=C/c1ccc(Cl)cc1)c1ccc(Cc2ncc(C(F)(F)F)cc2Cl)s1 | 45.0 | 28.9 | – | – | 64.5 | 25.6
Oc1c(Br)cc(Br)c(/C=N/n2c(-c3ccccc3)n[nH]c2=S)c1Br | 59 | – | – | – | 43 | 14
COc1cc(/C=C(\C#N)C(=O)Nc2cccc(C(=O)O)c2)ccc1OCc1ccc(F)cc1 | – | – | – | – | · | ·
O=C(CSc1ccc([N+](=O)[O-])cc1)Nc1cccc(S(=O)(=O)Nc2ccccc2F)c1 | 50 | 24 | – | – | 37 | 13
O=C(Nc1cccc(C(=O)O)c1)/C(=C/c1ccc([N+](=O)[O-])cc1)NC(=O)c1ccccc1 | – | – | – | – | · | ·
Cc1ccc(C(=O)Cc2ccccc2)c(O)c1 | – | – | – | – | · | ·
O=C(Nc1cccnc1)c1ccc(N2CCCC2)c([N+](=O)[O-])c1 | – | – | – | – | · | ·
CS(=O)(=O)C1=NSC2=NC(=O)/C(=C\c3cccn3-c3ccc(Cl)cc3)C(=N)N21 | 85 | 19 | – | – | 85 | 54
O=C(O)c1ccccc1C(=O)c1ccc(Sc2ccc(Cl)cc2)c([N+](=O)[O-])c1 | 64.1 | – | – | – | 71.2 | 32.0
O=c1ccn(C2CC(O)C(COC(c3ccccc3)(c3ccccc3)c3ccccc3)O2)c(=O)[nH]1 (configuration not stated) | – | · | · | · | · | ·
Fc1ccc(F)c(Cn2ccc3ccc(-c4ccc5ccn(Cc6cc(F)ccc6F)c5c4)cc32)c1 | – | · | · | · | · | ·
